Compound activity deposited in PubChem BioAssay by several laboratories.
BoNT-F LC inh: blocks Botulinum neurotoxin F light chain protease; inhibition, % at 10 µM; Multiplex microsphere protease cleavage assay, flow cytometry; 0.22% of 360,000 active; in the data active = inhibition above about 35%, passing the limit was not always enough; inconclusive = no clear call, values can overlap the other calls; note: plate controls were buffer without enzyme for full effect and enzyme alone for no effect
Anthrax LF prot: anthrax lethal factor protease inhibition | P15917 | multiplex microsphere protease cleavage assay, LF | inhibition, % at 10 µM | 0.12% of 360,000 active; note: plate controls were buffer without enzyme for full effect and enzyme alone for no effect
DUSP3 inh: inhibitors of human VHR1 phosphatase (DUSP3); recombinant VHR phosphatase, pNPP absorbance; AID 1654; inhibition, % at 13.3 µM; 0.52% of 290,000 active; in the data active = inhibition above about 50%
MazF activator: activators of E. coli MazEF toxin-antitoxin RNase; P0AE70; FAM/BHQ RNA-DNA oligo cleavage fluorescence, 5 h; activation, % at 20 µM; 0.32% of 350,000 active; in the data active = activation above about 50%
Bead autofluor: counter-screen for toxin protease inhibitors: compound fluorescence; compound autofluorescence counterscreen, microsphere flow cytometry; active compounds read high; fluorescence intensity (no concentration beside the values); 3.1% of 360,000 active; AID 624483; in the data active = fluorescence intensity above about 16000; inconclusive = no clear call, values can overlap the other calls
BoNT A protease: BoNT A light chain protease inhibition. inhibition, % at 10 µM. AID 588499. multiplex microsphere protease substrate cleavage, flow cytometry. 0.17% of 360,000 active; note: plate controls were buffer without enzyme for full effect and enzyme alone for no effect
Active calls of the source: *; ? = inconclusive; . = no result given. Compounds with a hit are over-represented: about 4% of the library has one in this group of screens. Cut-off read from the data, not from the text of the source, unless noted: active = inhibition above about 30%; inconclusive = no clear call, values can overlap the other calls; inactive = below that.

SMILES	BoNT-F LC inh	Anthrax LF prot	DUSP3 inh	MazF activator	Bead autofluor	BoNT A protease
CC1(C)NC(C)(C)C(O)(C(N)=O)C1=O (stereo not given)	-1	-2	14	1	23198*	-2
O=c1oc2ccccc2nc1/C=C(\O)c1ccccc1	-10	-11	2	2	5679	-1
NC1=NC2(CCCCC2)N(c2cccc(Cl)c2)C(N)=N1	-3	-1	-13	1	16971*	-1
CSc1ccccc1C(=O)NCCCOC(C)C	1	0	31	-3	21738*	4
Cc1ccc(-n2c(Cc3cccs3)nnc2SCC(N)=O)cc1	0	-1	11	1	16452*	?
COc1ccc(N2CCN(C(=O)C3CCC(Cn4c(=S)[nH]c5ccccc5c4=O)CC3)CC2)cc1 (stereo not given)	-9	-8	-12	-4	17035*	-2
CCCOc1ccccc1Nc1nnc(C)c(=O)[nH]1	-7	-4	10	-1	21083*	-5
O=[N+]([O-])c1cccc(-c2cc3cccc[n+]3cc2-c2cccc([N+](=O)[O-])c2)c1	-6	2	-14	5	2443	-1
C=CCNC(=S)Nc1sc2c(c1C(=O)OCC)CC(C(C)C)OC2 (stereo not given)	0	0	10	-4	22389*	0
CC(=O)c1sc2nc(C)cc(C)c2c1N	1	-3	-20	3	21807*	0
Cc1ccc(OC(=O)C2CCN(C(=O)c3ccccc3C)CC2)c(Br)c1	-7	-3	.	-5	6264	-4
Cc1ccc(N(C)C(=O)c2ccc3c(Cl)c4c(nc3c2)CCC4)cc1C	11	6	8	7	4250	0
CCOc1ccc(C(=O)NCc2cccnc2)cc1	-3	-6	-10	4	4258	-1
O=C(Cc1cccs1)Nc1nc(-c2ccc(F)cc2F)cs1	-9	-1	-23	2	17771*	-6
CC(=O)c1ccc(NC(=O)CCc2nnc3ccc(N4CCCC4)nn23)cc1	-4	-3	6	9	4257	-2
COc1ccc(-c2nc3cc(NC(=O)Cc4ccc(OC)c(OC)c4)ccc3o2)cc1	-3	-3	-6	11	16446*	-1
O=C(N/N=C/c1ccc([N+](=O)[O-])cc1)c1cccs1	?	4	36	-2	4334	-2
COc1ccccc1-n1c(C)nnc1SCC(N)=O	1	3	-5	3	22827*	1
O=C(c1cc(-c2ccccc2)nc2ccccc12)N1CCc2ccccc2C1	-4	-4	24	-5	9844	0
O=C(COC(=O)C1CCN(S(=O)(=O)c2cccs2)CC1)c1cc2ccccc2o1	5	-9	-1	60*	3568	1
CC1CCN(S(=O)(=O)c2ccc(NC(=O)CSc3nnnn3C)cc2)CC1	-1	2	9	1	23542*	-1
CCOC(=O)C1=C(CC)OC(N)=C(C#N)C1c1ccc(OC)c(OC)c1OC (stereo not given)	6	-3	24	-43	4218	0
O=C(c1ccccc1Cl)N1CCC(O)(c2cccnc2)CC1	-1	-1	8	5	2586	0
CC(CNC(=O)C1CCCCC1C(=O)O)c1ccccc1 (stereo not given)	2	-3	31	3	22629*	1
COCCCNC(=O)CSc1nc2ccccc2c(=O)n1CCCN1CCCCC1	4	1	44	10	4142	-1
SMILES	BoNT-F LC inh	Anthrax LF prot	DUSP3 inh	MazF activator	Bead autofluor	BoNT A protease
O=C(CNS(=O)(=O)c1ccccc1)OCC(=O)c1ccc(OC(=O)c2ccccc2)cc1	7	0	30	-9	21032*	?
CCn1c(Oc2ccccc2F)nc2c1c(=O)n(C)c(=O)n2C	-22	9	6	7	3442	-4
COc1cc(/C=C2\SC(=S)N(C(C(=O)O)c3ccccc3)C2=O)cc(OC)c1OC (stereo not given)	2	0	25	-5	2516	2
CCOCCCNc1nc2c(C)cccn2c(=O)c1/C=C1\SC(=S)N(CC(C)C)C1=O	13	0	41	-427	4040	4
Brc1cccc(-c2cnc3n2CCCCC3)c1	6	1	19	5	2419	0
Cc1ccc(CNC(=O)c2cc(=O)c3ccccc3o2)cc1	-3	-10	38	6	3818	0
O=C(CSc1nc2ccccc2[nH]1)N1CCCCC1	2	3	0	3	21788*	2
COc1cccc(C(=O)Cn2c(N3CCOCC3)nc3c2c(=O)n(C)c(=O)n3C)c1	-1	-3	25	5	16198*	0
COc1ccccc1-c1cc(C(=O)Nc2cccnc2)no1	1	-1	14	5	22187*	1
COC(=O)C1CSc2[nH]c(=O)sc2C1c1ccccc1 (stereo not given)	0	-1	-6	-7	23079*	0
COc1cc(OC)c(N(C)S(=O)(=O)c2cccc(C(=O)OCC(=O)N(C)C3CCCCC3)c2)cc1Cl	-3	-7	.	-4	4294	0
OCCNc1nc(-c2ccccc2)c2cc(Cl)ccc2n1	3	2	4	-7	3998	2
COC(=O)c1c(C(C)=O)cnc2ccc(Br)cc12	0	2	15	-6	2485	0
CC(NC(=O)COC(=O)c1cn(-c2ccccc2)nc1-c1cccs1)c1ccccc1 (stereo not given)	5	-10	26	-9	18189*	7
Cc1cccc(C(=O)NC2CCCc3ccccc32)c1 (stereo not given)	.	.	11	.	.	.
COc1ccc(/C(C)=C2/SC(=S)N(CCC(=O)O)C2=O)cc1	2	1	23	-7	19144*	?
CCOC(=O)c1cnn(-c2ccccc2)c1N	-7	-3	24	4	6420	0
Cn1c(=O)c(C(=O)NCc2ccc(Cl)cc2)c(O)c2ccccc21	-30	-11	30	22	3489	0
O=C(Nc1nnc(COc2ccccc2)s1)C1CCN(S(=O)(=O)c2ccc(Cl)cc2)CC1	0	-3	24	10	23493*	0
Cc1ccc(C(=O)Cn2c(C)cc(C)c(C#N)c2=O)cc1	-105	-2	28	3	7594	-9
